From ChEMBL document CHEMBL1961873, “Compounds: GSK PKIS; Assays: Nanosyn kinase panel” (2012)

Columns and labels:
[1] = target: Leukocyte tyrosine kinase receptor (Homo sapiens) (UniProt P29376); conditions: at 1 µM;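 further: each value is the mean inhibition of LTK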
[2] = target: Tyrosine-protein kinase Lyn (Homo sapiens) (UniProt P07948); conditions: at 0.1 µM
[3] = target: Tyrosine-protein kinase Lyn (Homo sapiens) (UniProt P07948); conditions: at 1 µM
[4] = target: Tyrosine-protein kinase Lyn (Homo sapiens) (UniProt P07948); conditions: at 0.1 µM; remark: listed apart in the source
[5] = target: Tyrosine-protein kinase Lyn (Homo sapiens) (UniProt P07948); conditions: at 1 µM; remark: listed apart in the source
[6] = target: T1, Tyrosine-protein kinase Mer (Homo sapiens) (UniProt Q12866); conditions: at 0.1 µM
T1 sequence (whole entry): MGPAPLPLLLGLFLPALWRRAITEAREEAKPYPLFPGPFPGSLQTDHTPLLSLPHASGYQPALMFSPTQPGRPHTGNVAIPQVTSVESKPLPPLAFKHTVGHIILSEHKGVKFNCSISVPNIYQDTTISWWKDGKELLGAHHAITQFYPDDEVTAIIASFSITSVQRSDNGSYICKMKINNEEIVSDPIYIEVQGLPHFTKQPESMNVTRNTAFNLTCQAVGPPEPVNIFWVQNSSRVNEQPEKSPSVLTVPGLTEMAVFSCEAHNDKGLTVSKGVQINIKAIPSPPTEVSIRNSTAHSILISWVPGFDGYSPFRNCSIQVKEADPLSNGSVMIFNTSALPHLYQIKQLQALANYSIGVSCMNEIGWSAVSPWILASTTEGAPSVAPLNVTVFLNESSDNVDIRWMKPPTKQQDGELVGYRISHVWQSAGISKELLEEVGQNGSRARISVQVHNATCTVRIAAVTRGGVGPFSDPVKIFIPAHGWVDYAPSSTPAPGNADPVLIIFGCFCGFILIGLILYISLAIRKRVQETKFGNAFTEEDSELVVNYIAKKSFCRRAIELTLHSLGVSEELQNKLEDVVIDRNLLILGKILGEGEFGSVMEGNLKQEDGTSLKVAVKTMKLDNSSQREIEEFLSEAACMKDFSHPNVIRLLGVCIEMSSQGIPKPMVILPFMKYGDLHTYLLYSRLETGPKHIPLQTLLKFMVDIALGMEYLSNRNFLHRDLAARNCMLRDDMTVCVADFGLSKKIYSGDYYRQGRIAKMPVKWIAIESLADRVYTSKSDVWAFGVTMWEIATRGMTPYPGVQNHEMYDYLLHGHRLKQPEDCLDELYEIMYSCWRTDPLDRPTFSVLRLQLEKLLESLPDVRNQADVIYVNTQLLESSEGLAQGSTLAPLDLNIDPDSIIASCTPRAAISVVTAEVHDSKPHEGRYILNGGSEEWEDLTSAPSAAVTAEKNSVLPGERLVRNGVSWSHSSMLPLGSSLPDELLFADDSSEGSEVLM

[7] = target: T1, Tyrosine-protein kinase Mer (Homo sapiens); conditions: at 1 µM
[8] = target: Hepatocyte growth factor receptor (Homo sapiens) (UniProt P08581); conditions: at 0.1 µM
[9] = target: Hepatocyte growth factor receptor (Homo sapiens) (UniProt P08581); conditions: at 1 µM
[10] = target: T2, Muscle, skeletal receptor tyrosine-protein kinase (Homo sapiens) (UniProt O15146); conditions: at 0.1 µM
T2 sequence (whole entry): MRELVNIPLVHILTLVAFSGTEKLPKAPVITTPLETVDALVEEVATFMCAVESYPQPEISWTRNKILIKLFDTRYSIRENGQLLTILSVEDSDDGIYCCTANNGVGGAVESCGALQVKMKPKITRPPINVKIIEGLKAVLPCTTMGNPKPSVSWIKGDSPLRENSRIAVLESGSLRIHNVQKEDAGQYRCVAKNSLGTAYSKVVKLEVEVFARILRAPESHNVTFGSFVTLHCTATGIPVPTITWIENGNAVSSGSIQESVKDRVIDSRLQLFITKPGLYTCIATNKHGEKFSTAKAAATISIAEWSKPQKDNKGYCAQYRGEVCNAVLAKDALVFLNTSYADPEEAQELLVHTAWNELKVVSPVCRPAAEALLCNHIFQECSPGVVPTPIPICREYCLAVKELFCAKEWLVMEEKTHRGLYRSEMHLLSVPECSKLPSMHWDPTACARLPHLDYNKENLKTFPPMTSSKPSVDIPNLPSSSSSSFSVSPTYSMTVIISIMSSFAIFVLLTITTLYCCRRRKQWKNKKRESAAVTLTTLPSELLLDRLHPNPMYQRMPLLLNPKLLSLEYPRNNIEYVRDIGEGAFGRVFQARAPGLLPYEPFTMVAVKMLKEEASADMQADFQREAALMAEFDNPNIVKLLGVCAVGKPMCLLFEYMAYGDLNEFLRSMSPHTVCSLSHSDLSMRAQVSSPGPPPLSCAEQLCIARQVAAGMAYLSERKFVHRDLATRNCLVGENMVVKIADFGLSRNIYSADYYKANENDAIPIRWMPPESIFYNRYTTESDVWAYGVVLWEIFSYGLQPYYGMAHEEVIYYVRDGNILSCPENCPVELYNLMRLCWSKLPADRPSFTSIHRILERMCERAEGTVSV

[11] = target: T2, Muscle, skeletal receptor tyrosine-protein kinase (Homo sapiens); conditions: at 1 µM
[12] = target: Platelet-derived growth factor receptor alpha (Homo sapiens) (UniProt P16234); conditions: at 0.1 µM
[13] = target: Platelet-derived growth factor receptor alpha (Homo sapiens) (UniProt P16234); conditions: at 1 µM
[14] = test system: Platelet-derived growth factor receptor alpha (Homo sapiens), P16234 [D842V]; conditions: at 0.1 µM
[15] = test system: Platelet-derived growth factor receptor alpha (Homo sapiens), P16234 [D842V]; conditions: at 1 µM
[16] = test system: Platelet-derived growth factor receptor alpha (Homo sapiens), P16234 [T674I]; conditions: at 0.1 µM
[17] = test system: Platelet-derived growth factor receptor alpha (Homo sapiens), P16234 [T674I]; conditions: at 1 µM
[18] = test system: Platelet-derived growth factor receptor alpha (Homo sapiens), P16234 [V561D]; conditions: at 0.1 µM
[19] = test system: Platelet-derived growth factor receptor alpha (Homo sapiens), P16234 [V561D]; conditions: at 1 µM
[20] = target: Platelet-derived growth factor receptor beta (Homo sapiens) (UniProt P09619); conditions: at 0.1 µM;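 further: reported value is the mean percent inhibition of the kinase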
Platelet-derived growth factor receptor beta (Homo sapiens), sequence (P09619 whole entry): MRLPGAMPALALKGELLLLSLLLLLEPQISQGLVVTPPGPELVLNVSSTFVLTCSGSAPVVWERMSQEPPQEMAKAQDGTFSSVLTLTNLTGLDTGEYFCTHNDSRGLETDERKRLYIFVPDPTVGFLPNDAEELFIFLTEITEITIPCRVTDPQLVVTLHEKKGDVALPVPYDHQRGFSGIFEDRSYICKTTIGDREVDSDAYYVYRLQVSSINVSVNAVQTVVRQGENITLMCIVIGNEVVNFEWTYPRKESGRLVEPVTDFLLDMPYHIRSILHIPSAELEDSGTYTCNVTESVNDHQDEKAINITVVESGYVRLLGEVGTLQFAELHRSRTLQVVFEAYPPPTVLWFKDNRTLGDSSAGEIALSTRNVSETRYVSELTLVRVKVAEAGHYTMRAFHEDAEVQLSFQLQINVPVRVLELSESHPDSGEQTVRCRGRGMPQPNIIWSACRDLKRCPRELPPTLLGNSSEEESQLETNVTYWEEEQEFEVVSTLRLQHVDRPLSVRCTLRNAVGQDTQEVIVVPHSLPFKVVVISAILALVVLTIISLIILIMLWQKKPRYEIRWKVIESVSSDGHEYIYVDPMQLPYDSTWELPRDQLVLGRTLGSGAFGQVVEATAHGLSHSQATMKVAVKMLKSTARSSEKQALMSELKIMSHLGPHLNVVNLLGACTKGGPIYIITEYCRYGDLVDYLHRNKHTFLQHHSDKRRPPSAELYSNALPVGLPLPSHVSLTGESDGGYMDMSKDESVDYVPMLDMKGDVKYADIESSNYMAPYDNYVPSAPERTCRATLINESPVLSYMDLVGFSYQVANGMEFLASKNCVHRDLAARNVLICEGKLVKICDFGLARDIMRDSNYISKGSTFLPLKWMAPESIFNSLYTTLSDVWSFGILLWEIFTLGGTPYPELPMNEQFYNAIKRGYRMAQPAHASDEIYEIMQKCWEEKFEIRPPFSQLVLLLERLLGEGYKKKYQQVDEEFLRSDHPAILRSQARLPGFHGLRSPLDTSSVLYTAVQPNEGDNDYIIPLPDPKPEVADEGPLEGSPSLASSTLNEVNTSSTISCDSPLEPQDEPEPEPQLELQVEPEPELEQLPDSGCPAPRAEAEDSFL

Leukocyte tyrosine kinase receptor (Homo sapiens), sequence (P29376 whole entry): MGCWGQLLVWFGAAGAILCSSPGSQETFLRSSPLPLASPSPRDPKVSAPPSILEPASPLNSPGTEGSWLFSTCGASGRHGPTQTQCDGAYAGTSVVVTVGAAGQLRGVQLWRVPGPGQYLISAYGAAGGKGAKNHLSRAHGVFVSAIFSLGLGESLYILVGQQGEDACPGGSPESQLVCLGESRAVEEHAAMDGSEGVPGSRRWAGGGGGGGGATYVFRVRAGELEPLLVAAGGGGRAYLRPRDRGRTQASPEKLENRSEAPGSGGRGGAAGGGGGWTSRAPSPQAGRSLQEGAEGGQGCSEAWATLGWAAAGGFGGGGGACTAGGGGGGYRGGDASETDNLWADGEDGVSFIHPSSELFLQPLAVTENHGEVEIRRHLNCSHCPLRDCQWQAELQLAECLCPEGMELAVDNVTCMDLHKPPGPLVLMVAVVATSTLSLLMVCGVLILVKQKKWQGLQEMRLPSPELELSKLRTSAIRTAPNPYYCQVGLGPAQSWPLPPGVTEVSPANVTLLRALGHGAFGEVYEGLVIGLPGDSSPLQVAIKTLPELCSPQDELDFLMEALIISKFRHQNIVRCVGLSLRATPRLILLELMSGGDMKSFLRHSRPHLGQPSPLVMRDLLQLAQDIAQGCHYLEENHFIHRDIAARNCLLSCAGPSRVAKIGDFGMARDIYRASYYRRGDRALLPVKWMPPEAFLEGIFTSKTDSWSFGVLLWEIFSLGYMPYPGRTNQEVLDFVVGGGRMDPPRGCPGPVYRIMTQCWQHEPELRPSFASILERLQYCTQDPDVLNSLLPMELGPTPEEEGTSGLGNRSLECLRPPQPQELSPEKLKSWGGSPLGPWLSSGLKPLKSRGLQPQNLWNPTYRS
Platelet-derived growth factor receptor alpha (Homo sapiens), sequence (P16234 whole entry): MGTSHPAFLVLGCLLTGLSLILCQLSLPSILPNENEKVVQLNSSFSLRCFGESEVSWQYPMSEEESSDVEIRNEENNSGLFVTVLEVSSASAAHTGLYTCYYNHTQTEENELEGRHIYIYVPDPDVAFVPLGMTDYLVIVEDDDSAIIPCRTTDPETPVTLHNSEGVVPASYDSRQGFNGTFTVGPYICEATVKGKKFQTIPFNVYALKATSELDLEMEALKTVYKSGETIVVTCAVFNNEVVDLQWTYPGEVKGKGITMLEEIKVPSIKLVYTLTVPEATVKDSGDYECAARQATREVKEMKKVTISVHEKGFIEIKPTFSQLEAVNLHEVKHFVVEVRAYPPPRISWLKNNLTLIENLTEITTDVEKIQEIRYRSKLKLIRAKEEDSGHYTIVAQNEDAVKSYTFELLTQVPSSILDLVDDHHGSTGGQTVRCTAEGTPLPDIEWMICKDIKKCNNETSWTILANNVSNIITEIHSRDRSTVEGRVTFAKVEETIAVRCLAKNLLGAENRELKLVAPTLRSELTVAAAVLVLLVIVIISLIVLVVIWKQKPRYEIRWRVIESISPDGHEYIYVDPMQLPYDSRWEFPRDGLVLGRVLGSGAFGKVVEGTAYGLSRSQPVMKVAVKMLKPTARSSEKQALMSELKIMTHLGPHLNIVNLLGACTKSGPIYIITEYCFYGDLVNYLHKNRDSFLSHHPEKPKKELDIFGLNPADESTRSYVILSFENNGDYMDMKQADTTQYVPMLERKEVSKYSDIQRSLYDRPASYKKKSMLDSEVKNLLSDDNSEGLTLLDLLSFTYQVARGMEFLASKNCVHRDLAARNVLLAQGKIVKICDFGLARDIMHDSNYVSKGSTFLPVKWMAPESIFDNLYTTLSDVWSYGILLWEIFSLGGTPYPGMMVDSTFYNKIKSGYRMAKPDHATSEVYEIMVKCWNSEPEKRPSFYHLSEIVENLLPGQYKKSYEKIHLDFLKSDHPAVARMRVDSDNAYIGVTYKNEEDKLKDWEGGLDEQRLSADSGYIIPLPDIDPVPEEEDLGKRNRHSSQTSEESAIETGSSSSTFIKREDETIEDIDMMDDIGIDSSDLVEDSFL
Tyrosine-protein kinase Lyn (Homo sapiens), sequence (P07948 2-512 limits assumed): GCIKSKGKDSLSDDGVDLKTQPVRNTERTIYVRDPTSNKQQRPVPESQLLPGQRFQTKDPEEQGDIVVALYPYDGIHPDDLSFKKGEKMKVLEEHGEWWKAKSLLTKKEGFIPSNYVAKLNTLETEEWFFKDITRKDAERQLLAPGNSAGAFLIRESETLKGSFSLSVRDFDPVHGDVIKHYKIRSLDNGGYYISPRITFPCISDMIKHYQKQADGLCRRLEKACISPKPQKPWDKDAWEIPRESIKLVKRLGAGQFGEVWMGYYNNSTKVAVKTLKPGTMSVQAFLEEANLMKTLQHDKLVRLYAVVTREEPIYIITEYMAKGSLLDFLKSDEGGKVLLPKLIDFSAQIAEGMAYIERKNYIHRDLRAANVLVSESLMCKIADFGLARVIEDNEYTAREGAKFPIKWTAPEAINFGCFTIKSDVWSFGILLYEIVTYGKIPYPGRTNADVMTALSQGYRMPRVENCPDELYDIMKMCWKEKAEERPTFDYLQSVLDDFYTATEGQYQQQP
Platelet-derived growth factor receptor alpha (Homo sapiens), P16234 [T674I], sequence (P16234 whole entry T674I): as the sequence (P16234 whole entry) above, with T674I counted along it

SMILES | inhibition [1] | inhibition [2] | inhibition [3] | inhibition [4] | inhibition [5] | inhibition [6] | inhibition [7] | inhibition [8] | inhibition [9] | inhibition [10] | inhibition [11] | inhibition [12] | inhibition [13] | inhibition [14] | inhibition [15] | inhibition [16] | inhibition [17] | inhibition [18] | inhibition [19] | inhibition [20]
CC(C)(CO)CNC(=O)c1ccc2c(c1)/C(=N/Nc1ccc(S(N)(=O)=O)cc1)C(=O)N2 | -1.87% | -1.12% | 9.87% | -1.58% | 8.71% | -2.26% | 1.33% | 9.65% | 9.33% | 3.03% | 21.6% | 18.7% | 62.5% | 23.2% | 77.3% | -0.15% | 6.93% | 15.7% | 65.4% | 38.7%
COc1ccc(-c2oc3ncnc(N)c3c2-c2ccc(NC(=O)Nc3cc(C(F)(F)F)ccc3F)cc2)cc1 | 11.2% | 48.4% | 94.8% | 43.3% | 93.2% | 11.7% | 66.5% | 9.34% | 63.2% | 96.6% | 101% | 38.6% | 88.9% | 6.4% | 54.4% | 18% | 72.1% | 26.6% | 86.2% | 20.2%
COc1cc2ncn(-c3cc(OCc4ccccc4C(F)(F)F)c(C(=O)N(C)C)s3)c2cc1OC | 1.07% | 0.76% | 10.9% | 0.93% | 8.58% | 1.59% | 2.36% | 1.4% | -4.49% | -0.19% | 2.19% | 11% | 39.9% | 4.06% | 23.9% | 2.17% | 1.13% | 5.15% | 26.5% | 6.2%
Cc1ccc(O)cc1Nc1ccnc2cc(-c3ccccn3)ccc12 | 49.7% | 72.8% | 94.3% | 65.2% | 91.9% | 1.35% | 4.24% | 11.7% | 5.41% | 3.21% | 5.77% | 67.2% | 89.5% | 81.4% | 96.2% | 7.02% | 6.98% | 70.4% | 105% | 53.4%
CCn1cc(-c2ccnc3[nH]ccc23)c(-c2cccc(NC(=O)Nc3ccc(OCc4ccccc4)cc3)c2)n1 | -0.91% | 5.25% | 19.4% | 2.62% | 13.6% | 0.66% | 8.39% | 9.54% | 46.4% | -1.52% | -5.2% | 1.29% | 7.03% | 1.41% | 2.72% | 0.5% | 1.13% | -0.44% | 1.14% | 2.04%
CN(C)CCOc1ccc(-c2nc(-c3ccncc3)c(-c3ccc4c(c3)CC/C4=N\O)[nH]2)cc1 | 8.56% | 6.26% | 8.56% | 2.81% | 6.8% | 0.89% | 4.76% | 3.76% | 13.3% | 2.95% | 3.72% | 8.1% | 15.9% | 0.79% | 3.47% | 3.47% | 8.38% | 2.97% | 5.35% | 4.84%
